53 molecules from ChEMBL document CHEMBL4513216, “Probing the Open Global Health Chemical Diversity Library for Multistage-Active Starting Points for Next-Generation Antimalarials” (ACS Infect Dis, 2020) can be followed below.

The whole screen tested about 68,000 compounds, of which about 2,700 (4%) showed an effect of 50% or more. Only a selection was taken, and strong results are over-represented in it overall.

This experiment has as its system Plasmodium berghei. The experiment in a line: Screen against P. berghei liver stage (PbLuc), transformed with Luciferase, at 2uM. It is filed as functional, HepG2. The conditions noted are these: tested at 2 uM.
`O=C(NC1CCCN(c2ccccc2Cl)C1)c1ccc(=O)[nH]n1` (stereo not drawn): the INHIBITION was found to be 42.88%.

Turning to `O=C1N(CC2CCCCC2)CCCC1(O)CN1CCc2[nH]ncc2C1` (stereo not drawn), the INHIBITION is recorded as 29.9%.

On to `COc1ccc(CN2CCC(c3cc(O)nc(C)n3)C2)c(F)c1` (stereo not drawn), for which the INHIBITION is listed as -30.34%.

Consider `COc1cccc(NC(=O)C(C)Cn2cc(Cl)cn2)c1` (stereo not drawn), for which the INHIBITION was determined as 36.45%.

On to `COCC(c1cccc(C(F)(F)F)c1)N(C)C(=O)c1cc(C)no1` (stereo not drawn), for which the INHIBITION came to -23.4%.

In the case of `Cc1cnn(C2CCCN(C(=O)c3ccccc3-n3cnnn3)C2)c1` (stereo not drawn), the INHIBITION is recorded as -31.16%.

On to `COc1ccccc1NC(=O)c1[nH]nc(C(C)C)c1Br`, for which the INHIBITION amounted to -2.93%.

For the molecule `NC(=O)c1ccc(OCCCN2C[C@H](C3CC3)[C@@H](N)C2)cc1`, the INHIBITION is on record as 9.56%.

`CCc1nccn1CCC(=O)N1CC(=O)N(c2ccccc2C)CC1C` (stereo not drawn): the INHIBITION is given as 26.21%.

Consider `Cn1cnc2c(N3CCCC3)nc(C3CCN(CC4CC4)CC3)cc21`, for which the INHIBITION came to 25.94%.

With `Cn1cc(S(=O)(=O)NCc2ccsc2)cn1`, the INHIBITION came out at -18.65%.

As to `Cc1c(Br)cc2c(c1C)OCC(N(C)C)C2=O` (stereo not drawn), the INHIBITION worked out at -5.64%.

For the molecule `CCc1cc(N(C)CCC(O)c2ccccc2)n2nccc2n1` (stereo not drawn), the INHIBITION amounted to 53.12%.

Take `CS(=O)(=O)N1CCN(c2cc(-n3cccc3)ncn2)CC1`: the INHIBITION turned out to be 19.08%.

Regarding `CC(Nc1ccc2c(c1)CCC2)c1nc(C2CC2)no1` (stereo not drawn), the INHIBITION came to 6.47%.

On to `CCc1nccn1-c1cccc(C2CCN(C(=O)COC)CC2)n1`, for which the INHIBITION is given as 47.4%.

Consider `O=C(NCC1CCS(=O)(=O)C1)c1ccco1` (stereo not drawn), for which the INHIBITION is on record as 69.48%.

Turning to `c1ccc(-c2nc(CNC3CCc4ncnn4C3)cs2)cc1` (stereo not drawn), the INHIBITION stood at -7.88%.

Regarding `c1ccc(CN2CCCC(c3nccnc3-n3ccnc3)C2)cc1` (stereo not drawn), the INHIBITION is reported as 22.66%.

Regarding `COc1ncccc1CNC(=O)c1cc(F)cc(Br)c1`, the INHIBITION stood at 58.69%.

For the molecule `O=C(NCCc1nnc2n1CCC2)NCC1(c2ccc(F)cc2)CC1`, the INHIBITION came out at 81.42%.

With `CCOCC(=O)Nc1cccc(Oc2ccccn2)c1`, the INHIBITION is given as 67.68%.

Consider `CCC(=O)c1ccc(OCC(=O)NC(C)c2nnc(C)[nH]2)cc1` (stereo not drawn), for which the INHIBITION is -20.29%.

In the case of `CN(C)C(=O)CNC(=O)c1nc(C2CC2)n(-c2ccccc2Cl)n1`, the INHIBITION is 65.76%.

As to `CCN1CCNC(=O)C12CCN(S(=O)(=O)c1ccc(F)cc1)CC2`, the INHIBITION is listed as 26.55%.

As for `Cc1cc(C)n(CC2(CNC(=O)C(c3ccc(F)cc3)N(C)C)CC2)n1` (stereo not drawn), the INHIBITION is on record as -4.04%.

Turning to `Cc1nc(C2CCCN(C(=O)c3cnn(C(C)(C)C)c3)C2)no1` (stereo not drawn), the INHIBITION was determined as 56.12%.

Take `O=C(NS(=O)(=O)c1cc(Cl)ccc1Cl)c1cccc2c1OCCO2`: the INHIBITION turned out to be -55.23%.

In the case of `O=C(CCC(F)(F)F)N1CCCC(c2ncc[nH]2)C1` (stereo not drawn), the INHIBITION worked out at -1.64%.

For the molecule `COc1ccc(CN2CCCC3(CCN(c4ccsc4)C3=O)C2)cc1` (stereo not drawn), the INHIBITION came out at 7.21%.

As to `Cc1cc(F)ccc1C(=O)N1C[C@@H]2COC[C@]2(CN(C)C)C1`, the INHIBITION was 25.58%.

For the molecule `CS(=O)(=O)NCc1cnc2n1CCN(Cc1ccsc1)CC2`, the INHIBITION was -75.39%.

Consider `Cc1nc(N2CCCC(C)C2)nc2cc(S(C)(=O)=O)ccc12` (stereo not drawn), for which the INHIBITION was -24.78%.

As to `Cc1cccc2nc(C(=O)N3CCCC[C@]4(C)NC(=O)CCC[C@H]34)cn12`, the INHIBITION was 29.06%.

On to `CC(c1cccc(F)c1)N1CCN(Cc2nccn2C)CC1` (stereo not drawn), for which the INHIBITION was 0.46%.

Consider `Cn1cc(C(=O)N2CC[C@@H]3[C@@H]2CCN3Cc2ccccc2)cn1`, for which the INHIBITION is listed as 28.85%.

For the molecule `CN(Cc1noc(C2CC2)n1)C1CCN(CCn2cc(C#N)cn2)C1` (stereo not drawn), the INHIBITION was -9.17%.

For the molecule `CCn1c(=NC(=O)CSCC(=O)Nc2nccs2)sc2ccccc21`, the INHIBITION is listed as -35.96%.

Consider `Cc1nnc(C(C)N(C)Cc2c(C)nn(-c3ccccc3C)c2C)o1` (stereo not drawn), for which the INHIBITION is 29.39%.

Turning to `COCCN1CC[C@H]2CN(c3cc(OC)ncn3)C[C@@H]2C1=O`, the INHIBITION is given as -25.53%.

With `Cc1cnn(C2CCCN(C(=O)Cc3ccc4c(c3)CCO4)C2)c1` (stereo not drawn), the INHIBITION is 11.95%.

Turning to `COc1ccc(CC(=O)N2CCCC(n3nc(C)cc3C)C2)cc1F` (stereo not drawn), the INHIBITION is 6.3%.

Turning to `CC(Cn1cncn1)NCc1csc2c1CCCC2` (stereo not drawn), the INHIBITION is 26.75%.

Regarding `O=C1[C@@H]2CN(C3CCOCC3)C[C@H]2CCN1CC1CC1`, the INHIBITION was determined as 27.65%.

In the case of `COc1ccc2c(c1)CCCC2CC(=O)O` (stereo not drawn), the INHIBITION stood at -36.72%.

For `O=C1OC2(CCNCC2)CN1CC(=O)N1CCCC1c1nccs1` (stereo not drawn), the INHIBITION is recorded as 3.62%.

Turning to `Cc1nn(C)c(N2CCOCC2)c1CNCC1CCN(C2CC2)C1` (stereo not drawn), the INHIBITION is recorded as 59.03%.

For the molecule `COc1ccnc(CN2CCCC(CCc3ccccc3)C2)c1OC` (stereo not drawn), the INHIBITION is reported as 11.37%.

Regarding `CN(CCCOc1ccccc1Cl)C(=O)CN1CCCCCC1=O`, the INHIBITION worked out at 50.42%.

As for `Fc1ccc(CN2CCO[C@H]3[C@H](OCc4ccncc4)CC[C@@H]32)cc1`, the INHIBITION is listed as 4.54%.

On to `CCN(CC)CCNC(=O)c1cnc(-c2ccccc2)nc1`, for which the INHIBITION came out at -16.21%.

On to `Cn1ccnc1CN1C[C@@H]2OCCN(c3ncccn3)[C@@H]2C1`, for which the INHIBITION worked out at 52.17%.

With `O=C1CO[C@@H]2CN(CC3CCOC3)C[C@H]2N1Cc1cccc(F)c1` (stereo partly drawn), the INHIBITION came to -12.84%.
